Assay outcomes as filed in PubChem BioAssay.
Hits are enriched below; roughly 4.6% of the tested compounds scored in any of these assays.
IL1B NFkB pot – enhancers of NFkB p65 translocation in HUVEC – imaging, IL-1B stimulus, high-content imaging, primary screen; HUVEC IL-1B NFkB p65 nuclear translocation imaging; activation, % at 2 µM; 94,000 compounds, 0.3% hits; AID 819, 2007;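 active = activation above 40%, about the mean plus 3 SD, also judged a hit on visual image review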;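 also: percent activation is computed from the nuclear over cytoplasmic p65 intensity ratio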
NFkB transloc inh – inhibitors of IL-1B driven NFkB p65 nuclear import, primary screen, imaging, HUVEC, IL-1B stimulus, high-content imaging. 94,000 compounds, 0.43% hits. HUVEC IL-1B NFkB p65 nuclear translocation imaging. inhibition, % at 2 µM;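 active = inhibition above about 30% together with a positive call from visual inspection of the well image, limit read from the data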;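 also: nuclear over cytoplasmic p65 intensity ratio measured by imaging; 0% = IL-1B stimulated DMSO wells and 100% = unstimulated DMSO wells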
sEH activator – soluble epoxide hydrolase activators, primary screen, biochemical, human sEH. 91,000 compounds, 0.04% hits. purified human sEH enzymatic activity, activator screen. Bifunctional epoxide hydrolase 2 (Homo sapiens), P34913. activation, % at 2 µM; in the data active = activation above about 37%
Cav32 inh – Cav3.2 calcium influx blockers – cell-based, Fluo-4 calcium fluorescence, FDSS, MLSMR library, primary screen | Voltage-dependent T-type calcium channel subunit alpha-1H (Homo sapiens), O95180 | B-score at 10 µM | Cav3.2-expressing cells; stronger effect = lower value | 100,000 compounds, 4% hits;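 active = single-dose well whose peak fluorescence ratio is a statistical outlier from its plate by either plate-standardised score or position-corrected B-score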
sEH inhibitor – soluble epoxide hydrolase inhibitors, primary screen, biochemical, human sEH; recombinant human sEH enzymatic activity assay; inhibition, % at 2 µM; 91,000 compounds, 0.34% hits; in the data active = inhibition above about 80%
HUVEC tox IL1B – cytotoxicity in IL-1B stimulated HUVEC, primary screen, cytotoxicity control for IL-1B NFkB translocation project, imaging, Hoechst nuclear count, IL-1B stimulus; HUVEC cell count loss; cell count reduction, % at 2 µM; 94,000 compounds, 0.41% hits;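 active = cell count reduction more than 3 SD above the screen-wide mean, cut at about 70% in these data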;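 also: normalized per plate to untreated control cells as the no-loss baseline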
* marks the source's active call; other numbers are inactive results; . = not tested or not shown.

SMILES | IL1B NFkB pot | NFkB transloc inh | sEH activator | Cav32 inh | sEH inhibitor | HUVEC tox IL1B
O=C(CSc1nnc(Cc2cc(=O)[nH]c(=O)[nH]2)n1-c1ccc(Cl)cc1)NCC1CCCO1 (centres undefined) | -4 | 4 | -9 | 0.64 | 9 | 4
COc1ccc(S(=O)(=O)Nc2ccc(C(F)(F)F)cc2)cc1OC | -2 | 2 | 8 | -4.8* | -5 | -21
Cn1c(CNc2cccc(Cl)c2)nnc1SCC(=O)OC1CCCCC1 | 1 | -1 | 6 | -8.5* | -9 | 28
COc1ccc(N2CCN(c3oc(COc4ccccc4Cl)nc3C#N)CC2)cc1 | . | . | . | -2.3 | . | .
C/C=C(/C)C(=O)OC1c2c(ccc3ccc(=O)oc23)OC(C)(C)C1OC(=O)/C(C)=C\C (centres undefined) | . | . | . | -5.1* | . | .
COc1ccc(C(c2nnnn2Cc2cccs2)N2CCN(c3ccccc3F)CC2)cc1 (centres undefined) | 4 | -4 | -12 | -3.4* | 12 | -13
CSc1nc2nc3c(c(=O)n2[nH]1)CCCC3 | 2 | -2 | 10 | 0.079 | -10 | -7
O=C(c1cccs1)N1CCN(S(=O)(=O)N2CCCCC2)CC1 | -7 | 7 | -9 | 0.27 | 9 | 92*
Cc1noc(C)c1S(=O)(=O)NCCN1CCN(c2ccccc2)CC1 | -31 | 31* | 3 | 0.23 | -5 | 10
COc1ccc(OCCC(=O)N2CCCCC2)cc1 | -88 | 88* | 16 | . | -13 | 87*
O=C(NC1CCCCC1)c1ccc(CNc2ccccc2)o1 | -34 | 34* | -54 | 0.038 | 53 | 86*
Cc1ccc2cc(CN(Cc3ccco3)C(=O)c3ccccc3)c(=O)[nH]c2c1C | 11 | -11 | 0 | 0.015 | -1 | -17
Cn1c(=O)c2c(nc(SCc3ccccc3)n2Cc2ccc(Cl)cc2)n(C)c1=O | 15 | -14 | 12 | -4.4* | -6 | -6
N#Cc1nc(COc2ccccc2)oc1N1CCCCC1 | 17 | -17 | 2 | -6* | -4 | -7
CC(C)C[C@H]1C(=O)N2CCC[C@H]2[C@]2(O)O[C@](NC(=O)[C@@H]3C=C4c5cccc6[nH]c(Br)c(c56)CC4N(C)C3)(C(C)C)C(=O)N12 (some centres undefined) | . | . | . | -4.8* | . | .
C=CCOC(=O)COc1ccc2c(C)c(CC)c(=O)oc2c1 | 22 | -22 | 1 | 0.61 | -1 | -17
CC(C)=CC(=O)Nc1nnc(C(C)C)s1 | 9 | -9 | 8 | -1.3 | -6 | -21
CNC(=O)CSc1nnnn1-c1cc(C)ccc1C | 18 | -18 | 11 | 0.04 | -5 | -8
CCC(CC)C(=O)Nc1ccc(Sc2ccc([N+](=O)[O-])cc2)cc1 | 14 | -14 | -26 | -5.1* | 25 | -18
O=C(Cn1cnc2c(cnn2-c2ccc(Cl)cc2)c1=O)NCCc1ccccc1 | -4 | 4 | -2 | -0.0018 | 3 | -4
COc1ccc(N(CC(=O)Nc2cccc(C(=O)O)c2)S(=O)(=O)c2c(C)noc2C)cc1 | -1 | 1 | . | -0.49 | . | -27
CCN(CC)c1ccc(/C=C(/C#N)c2nc3ccc(C)cc3[nH]2)c(OC(C)C)c1 | 2 | -2 | 5 | -5.5* | -7 | 6
CCOC(=O)C1=C(c2ccccc2)Nc2ncnn2C1c1cccc(OC)c1OC (centres undefined) | 3 | -3 | -3 | 3.4* | 3 | 1
CCCn1c(CCC(=O)Nc2ccccc2Cc2ccccc2)nc2cc(S(=O)(=O)N3CCOCC3)ccc21 | 3 | -3 | 5 | -9.6* | -2 | 6
CN(CCc1ccccn1)C(=O)CCNC(=O)Cn1cnc2ccccc2c1=O | -5 | 4 | 6 | 0.25 | -8 | -24
SMILES | IL1B NFkB pot | NFkB transloc inh | sEH activator | Cav32 inh | sEH inhibitor | HUVEC tox IL1B
CC(C)n1c(SCCCc2ccccc2)nc2c1c(=O)[nH]c(=O)n2C | -38 | 38* | 20 | -1 | -21 | 11
CCN(CC)S(=O)(=O)c1ccc2oc(C(=O)NCCCN3CCOCC3)c(C)c2c1 | 24 | -24 | -18 | 0.91 | 20 | -87
CN(CC(=O)O/N=C(\N)c1ccc([N+](=O)[O-])cc1)S(=O)(=O)c1ccccc1 | 50* | -50 | 4 | 0.048 | -6 | -10
CC(C)(C)OC(=O)CNC(=O)c1[nH]cnc1C(=O)N[C@@H](CCCCNC(=O)OC(C)(C)C)C(=O)OC(C)(C)C | . | . | . | -1 | . | .
Cc1cccc(C)c1NC(=O)CSc1nnc([C@H](C)NC(=O)OC(C)(C)C)o1 | 22 | -22 | -8 | 0.31 | 9 | -35
COCCN1Cc2cccc(C(=O)N3CCN(c4ccccc4)CC3)c2C1=O | 0 | 0 | 2 | 0.14 | -2 | 44
O=C(CCCSc1nc2ccccc2[nH]1)NCc1ccco1 | 18 | -18 | -7 | 1.3 | 7 | -17
O=C(Nc1ccc(Cl)c(Cl)c1)C1=Cc2ccccc2OC1 | 12 | -12 | -10 | -0.63 | 9 | -6
Cc1snc(S(=O)(=O)/C(C#N)=N/Nc2ccc(C(F)(F)F)cc2)c1C#N | 7 | -7 | -33 | -6.4* | 34 | -42
CCCCN1C(=O)/C(=C/C=C2\N(C)c3ccccc3C2(C)C)SC1=S | -5 | 4 | 14 | -4.7* | -11 | 12
CCCCn1c(-c2ccncc2)nc2c1c(=O)[nH]c(=O)n2CC(C)C | 10 | -10 | 2 | 3.1* | -4 | -10
O=C(CSCc1ccc(Cl)cc1)N/N=C/c1ccc(Cl)cc1Cl | -7 | 7 | -80 | 0.026 | 80* | -36
CC1(c2ccccc2)CC2CC(c3ccccc3)N1O2 (centres undefined) | -16 | 16 | 9 | -0.39 | -7 | -5
COc1ccc(Cc2nc(C(=O)NCc3ccccc3OC)cs2)cc1 | -5 | 5 | -5 | -6.7* | 3 | -15
Cc1ccc(NC(=O)NCCc2ccc(S(N)(=O)=O)cc2)cc1 | 21 | -21 | . | -0.13 | . | 6
C=CCN1C(=O)C(C)(C)Nc2ccccc21 | 19 | -19 | 0 | 0.42 | 0 | 13
CN(C)c1ccc(/C=C/C(O)=C2/C(=O)N(C)C3(C)CC2c2ccccc2O3)cc1 (centres undefined) | 10 | -10 | 11 | -6.2* | -17 | -114
CCNC(=S)NNC(=O)c1csc2c1CCCC2 | 3 | -3 | -11 | -0.94 | 12 | -21
Cc1cc(C2C(=O)C(C(=O)c3ccc(Cl)cc3)C(=O)CC2(C)C)on1 (centres undefined) | . | . | . | 1.3 | . | .
Cc1ccc(NC(=O)COc2ccc3oc4c(c3c2)CCCC4)nc1 | 16 | -16 | 7 | 0.62 | -11 | 80*
COC(=O)C1=C(C)NC(=O)/C1=C\c1cc(C)n(-c2c(C)cccc2C)c1C | 2 | -2 | -2 | -0.79 | -2 | -2
CCn1c(SCC(=O)Nc2cc(C)on2)nc2sc3c(c2c1=O)CCCC3 | -96 | 96* | -2 | . | 0 | 83*
CC(=O)Nc1ccc(S(=O)(=O)N2CCN(CC(O)COc3ccc4ccccc4c3)CC2)cc1 (centres undefined) | 16 | -16 | -9 | -0.013 | 11 | -55
CC(=O)C1=C(O)C(=O)N(c2cc(C(C)(C)C)on2)C1c1ccc(Br)cc1 (centres undefined) | . | . | . | -5.9* | . | .
O=C(c1nn(Cc2ccccc2)c(=O)c2ccccc12)N1CCN(c2ccccn2)CC1 | -9 | 9 | 22 | -5.6* | -21 | -6
O=C(CSc1nnc(-c2cccnc2)n1-c1ccccc1)NCc1ccc2c(c1)OCO2 | 31 | -32 | 1 | -0.18 | 0 | -67
